# Unmarked numbers belong to inactive results.
# Legend:
# Experiment in all cases: log2 ratio of Biotin-Ahx-Ub-VS probe labelling (fragment/DMSO); higher = less target engagement (more negative = stronger competition), active = hit call of the paper (q ≤ 0.05, log2 ratio ≤ -1)
# Settings in all cases: compound concentration: 200 uM; treatment time: 3 h
# OTUD6B = biological target: T1, OTUD6B (UniProt Q8N6M0)
# T1 sequence (whole entry): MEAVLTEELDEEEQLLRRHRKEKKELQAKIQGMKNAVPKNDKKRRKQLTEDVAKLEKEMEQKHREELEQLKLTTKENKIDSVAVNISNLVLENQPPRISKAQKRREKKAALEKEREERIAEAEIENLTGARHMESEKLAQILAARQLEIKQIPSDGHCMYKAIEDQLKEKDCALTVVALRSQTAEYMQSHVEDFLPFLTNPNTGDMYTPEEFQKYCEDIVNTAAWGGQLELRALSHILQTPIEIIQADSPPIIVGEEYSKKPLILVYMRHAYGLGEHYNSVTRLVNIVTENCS
# In short: (§1)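 Fragment (200 µM) or vehicle was incubated for 3 h with triplicate HEK293T lysate samples of 495 µg, which were then treated with Biotin-Ahx-Ub-VS at 0.5 µM final for 1 h. Labelled DUBs were enriched on NeutrAvidin, digested with LysC and trypsin, and analysed by diaPASEF LC-MS/MS. Values are average log2 fragment/vehicle ratios from an unpaired t-test on global-median-normalised Spectronaut label-free quantities, using proteins with ≥2 unique peptides.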
# OTUD7B = biological target: T2, OTUD7B (UniProt Q6GQQ9)
# T2 sequence (whole entry): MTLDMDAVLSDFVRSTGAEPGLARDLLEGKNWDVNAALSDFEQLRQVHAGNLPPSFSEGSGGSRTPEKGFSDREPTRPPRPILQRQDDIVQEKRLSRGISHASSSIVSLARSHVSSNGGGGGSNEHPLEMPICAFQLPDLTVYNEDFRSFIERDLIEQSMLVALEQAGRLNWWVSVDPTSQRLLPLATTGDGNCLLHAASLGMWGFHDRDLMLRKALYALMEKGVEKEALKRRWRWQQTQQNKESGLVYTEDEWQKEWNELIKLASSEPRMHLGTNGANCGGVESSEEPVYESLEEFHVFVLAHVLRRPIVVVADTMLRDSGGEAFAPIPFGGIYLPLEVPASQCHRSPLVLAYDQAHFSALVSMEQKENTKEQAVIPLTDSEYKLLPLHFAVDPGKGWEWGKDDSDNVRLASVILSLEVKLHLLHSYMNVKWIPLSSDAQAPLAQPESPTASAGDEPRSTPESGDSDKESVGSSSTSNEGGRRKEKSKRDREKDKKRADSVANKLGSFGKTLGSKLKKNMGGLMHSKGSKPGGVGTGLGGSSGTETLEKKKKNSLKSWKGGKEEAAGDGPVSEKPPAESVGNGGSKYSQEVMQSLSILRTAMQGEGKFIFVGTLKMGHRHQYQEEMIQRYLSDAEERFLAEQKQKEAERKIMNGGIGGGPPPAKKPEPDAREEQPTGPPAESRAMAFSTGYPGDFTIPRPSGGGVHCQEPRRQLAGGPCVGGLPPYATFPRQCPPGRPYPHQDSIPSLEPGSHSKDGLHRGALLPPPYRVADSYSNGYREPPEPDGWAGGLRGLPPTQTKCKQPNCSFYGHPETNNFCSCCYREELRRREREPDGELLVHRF
# In short: as §1
# PRPF8 = PRPF8 (UniProt Q6P2Q9)
# In short: as §1
# PSMD7 = biological target: T3, PSMD7 (UniProt P51665)
# T3 sequence (whole entry): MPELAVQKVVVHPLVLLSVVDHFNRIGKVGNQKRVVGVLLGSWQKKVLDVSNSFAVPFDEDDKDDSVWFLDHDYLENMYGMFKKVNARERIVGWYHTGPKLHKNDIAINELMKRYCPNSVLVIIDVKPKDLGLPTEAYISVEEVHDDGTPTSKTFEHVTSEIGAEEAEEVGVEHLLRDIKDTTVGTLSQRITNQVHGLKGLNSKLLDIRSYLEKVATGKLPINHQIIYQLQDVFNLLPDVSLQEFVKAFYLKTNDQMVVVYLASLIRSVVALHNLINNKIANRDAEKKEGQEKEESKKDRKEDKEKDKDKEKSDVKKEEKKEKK
# In short: as §1
# UCHL1 = UCHL1 (UniProt P09936)
# UCHL1, sequence (P09936 whole entry, looked up): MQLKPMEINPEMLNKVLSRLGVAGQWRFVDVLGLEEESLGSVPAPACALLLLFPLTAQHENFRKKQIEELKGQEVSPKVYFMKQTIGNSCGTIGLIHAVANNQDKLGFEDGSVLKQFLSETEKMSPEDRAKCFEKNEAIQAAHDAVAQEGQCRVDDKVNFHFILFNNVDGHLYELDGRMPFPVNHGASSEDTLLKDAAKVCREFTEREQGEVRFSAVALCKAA
# In short: as §1
# UCHL3 = biological target: T4, UCHL3 (UniProt P15374)
# T4 sequence (whole entry): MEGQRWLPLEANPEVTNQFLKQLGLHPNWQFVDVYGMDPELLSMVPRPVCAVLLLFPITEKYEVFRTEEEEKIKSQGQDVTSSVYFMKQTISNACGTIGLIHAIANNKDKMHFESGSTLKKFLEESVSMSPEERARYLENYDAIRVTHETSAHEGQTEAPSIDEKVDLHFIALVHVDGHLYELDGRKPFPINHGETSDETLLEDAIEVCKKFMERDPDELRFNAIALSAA
# In short: as §1
# UCHL5 = biological target: T5, UCHL5 (UniProt Q9Y5K5)
# T5 sequence (whole entry): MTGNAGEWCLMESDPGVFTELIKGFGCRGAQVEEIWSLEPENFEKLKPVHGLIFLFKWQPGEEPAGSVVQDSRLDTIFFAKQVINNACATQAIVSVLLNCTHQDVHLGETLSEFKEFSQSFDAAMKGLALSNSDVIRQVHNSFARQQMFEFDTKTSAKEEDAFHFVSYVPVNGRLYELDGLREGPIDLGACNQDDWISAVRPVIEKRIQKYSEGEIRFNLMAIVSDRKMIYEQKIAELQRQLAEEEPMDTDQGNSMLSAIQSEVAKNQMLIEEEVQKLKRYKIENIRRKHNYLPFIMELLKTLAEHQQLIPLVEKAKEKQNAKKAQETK
# In short: as §1
# USP10 = USP10 (UniProt Q14694)
# USP10, sequence (Q14694 whole entry): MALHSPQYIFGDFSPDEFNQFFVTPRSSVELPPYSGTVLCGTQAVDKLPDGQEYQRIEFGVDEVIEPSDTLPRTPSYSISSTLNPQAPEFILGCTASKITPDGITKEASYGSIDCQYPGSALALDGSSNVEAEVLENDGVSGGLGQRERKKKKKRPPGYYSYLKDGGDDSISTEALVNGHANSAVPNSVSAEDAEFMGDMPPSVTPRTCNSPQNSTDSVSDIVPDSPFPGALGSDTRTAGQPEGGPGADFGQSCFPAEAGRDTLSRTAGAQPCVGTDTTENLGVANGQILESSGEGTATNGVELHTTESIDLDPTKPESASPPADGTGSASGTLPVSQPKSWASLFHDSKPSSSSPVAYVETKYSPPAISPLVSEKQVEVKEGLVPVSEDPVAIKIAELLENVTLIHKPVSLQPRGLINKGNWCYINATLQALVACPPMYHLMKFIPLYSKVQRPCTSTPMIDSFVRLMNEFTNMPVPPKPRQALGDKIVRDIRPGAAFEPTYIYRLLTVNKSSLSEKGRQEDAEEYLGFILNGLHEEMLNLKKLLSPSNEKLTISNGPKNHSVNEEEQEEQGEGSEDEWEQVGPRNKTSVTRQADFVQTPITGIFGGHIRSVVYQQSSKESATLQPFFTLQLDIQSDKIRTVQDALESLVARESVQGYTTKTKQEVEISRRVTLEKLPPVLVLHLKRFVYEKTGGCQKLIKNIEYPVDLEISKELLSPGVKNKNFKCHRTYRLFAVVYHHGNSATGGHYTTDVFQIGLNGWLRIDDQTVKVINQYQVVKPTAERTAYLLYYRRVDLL
# In short: as §1
# USP15 = biological target: T6, USP15 (UniProt Q9Y4E8)
# T6 sequence (whole entry): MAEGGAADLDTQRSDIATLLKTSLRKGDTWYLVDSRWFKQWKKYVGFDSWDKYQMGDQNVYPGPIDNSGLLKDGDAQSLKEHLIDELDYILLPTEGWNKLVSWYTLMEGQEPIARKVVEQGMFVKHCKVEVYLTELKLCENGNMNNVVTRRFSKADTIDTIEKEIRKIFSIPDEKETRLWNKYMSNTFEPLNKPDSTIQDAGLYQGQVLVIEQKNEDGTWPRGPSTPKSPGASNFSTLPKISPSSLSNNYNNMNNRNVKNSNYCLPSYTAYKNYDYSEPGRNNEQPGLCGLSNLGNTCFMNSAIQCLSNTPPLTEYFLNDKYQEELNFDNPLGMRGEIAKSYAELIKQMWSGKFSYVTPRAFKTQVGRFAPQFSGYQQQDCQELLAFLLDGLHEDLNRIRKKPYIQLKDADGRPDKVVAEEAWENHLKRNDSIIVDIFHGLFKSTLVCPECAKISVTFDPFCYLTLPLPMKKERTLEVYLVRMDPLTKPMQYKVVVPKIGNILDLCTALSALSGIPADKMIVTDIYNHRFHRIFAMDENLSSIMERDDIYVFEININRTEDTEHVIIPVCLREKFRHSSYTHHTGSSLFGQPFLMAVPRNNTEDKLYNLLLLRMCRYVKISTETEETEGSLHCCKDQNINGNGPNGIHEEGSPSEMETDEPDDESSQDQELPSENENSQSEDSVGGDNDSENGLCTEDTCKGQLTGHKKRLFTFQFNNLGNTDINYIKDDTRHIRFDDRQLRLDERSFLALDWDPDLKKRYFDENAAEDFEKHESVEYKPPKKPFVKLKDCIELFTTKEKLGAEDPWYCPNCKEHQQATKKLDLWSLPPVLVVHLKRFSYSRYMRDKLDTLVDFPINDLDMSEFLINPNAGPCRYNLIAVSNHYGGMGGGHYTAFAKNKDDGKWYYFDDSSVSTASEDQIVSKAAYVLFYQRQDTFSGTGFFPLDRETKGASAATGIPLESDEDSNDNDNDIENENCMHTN
# In short: as §1
# USP16 = USP16 (UniProt Q9Y5T5)
# USP16, sequence (Q9Y5T5 whole entry, looked up): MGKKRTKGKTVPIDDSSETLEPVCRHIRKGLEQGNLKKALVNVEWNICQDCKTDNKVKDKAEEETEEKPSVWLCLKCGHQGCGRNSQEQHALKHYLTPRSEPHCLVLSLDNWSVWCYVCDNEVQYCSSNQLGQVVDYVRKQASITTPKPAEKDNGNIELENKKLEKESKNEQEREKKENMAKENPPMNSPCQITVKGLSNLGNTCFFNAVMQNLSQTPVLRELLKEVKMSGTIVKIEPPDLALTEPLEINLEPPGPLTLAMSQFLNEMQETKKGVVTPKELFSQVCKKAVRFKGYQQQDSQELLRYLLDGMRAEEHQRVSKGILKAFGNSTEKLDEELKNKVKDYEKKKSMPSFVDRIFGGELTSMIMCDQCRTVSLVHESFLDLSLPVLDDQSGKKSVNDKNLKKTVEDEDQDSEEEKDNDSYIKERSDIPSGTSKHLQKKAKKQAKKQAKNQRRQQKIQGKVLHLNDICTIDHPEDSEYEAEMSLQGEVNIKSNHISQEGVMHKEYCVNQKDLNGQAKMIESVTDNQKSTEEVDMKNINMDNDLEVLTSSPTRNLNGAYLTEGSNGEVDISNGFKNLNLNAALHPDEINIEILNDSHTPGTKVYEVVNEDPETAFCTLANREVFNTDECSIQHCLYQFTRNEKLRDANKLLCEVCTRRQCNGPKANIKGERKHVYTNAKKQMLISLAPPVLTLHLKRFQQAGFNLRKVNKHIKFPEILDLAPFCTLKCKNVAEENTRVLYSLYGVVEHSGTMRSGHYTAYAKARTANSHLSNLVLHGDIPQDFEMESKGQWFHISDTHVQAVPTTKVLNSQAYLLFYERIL
# In short: as §1
smiles,measurement,setting,value
O=C(CCl)NC1CCC(C(F)(F)F)CC1 (stereo not given),log2 ratio of Biotin-Ahx-Ub-VS probe labelling,OTUD6B,-0.153
same,log2 ratio of Biotin-Ahx-Ub-VS probe labelling,OTUD7B,-0.576
same,log2 ratio of Biotin-Ahx-Ub-VS probe labelling,PRPF8,0.103
same,log2 ratio of Biotin-Ahx-Ub-VS probe labelling,PSMD7,-0.258
same,log2 ratio of Biotin-Ahx-Ub-VS probe labelling,UCHL1,-1.31 (active)
same,log2 ratio of Biotin-Ahx-Ub-VS probe labelling,UCHL3,0.327
same,log2 ratio of Biotin-Ahx-Ub-VS probe labelling,UCHL5,-0.0657
same,log2 ratio of Biotin-Ahx-Ub-VS probe labelling,USP10,-0.141
same,log2 ratio of Biotin-Ahx-Ub-VS probe labelling,USP15,-0.158
same,log2 ratio of Biotin-Ahx-Ub-VS probe labelling,USP16,-0.000805

# Source: the supplement of paper PMC11732987, “Enantioselective OTUD7B fragment discovery through chemoproteomics screening and high-throughput optimisation” (Communications Chemistry, 2025)
